Here are results for 6 compounds from PubChem BioAssay.

For assay [1], the system named is Plasmodium falciparum Sir2 (PF13_0152, Sir2A). Briefly: Plasmodium falciparum Sir2A binding compounds – biochemical, small-molecule microarray, 635 nm fluorescence, primary screen (AID 1098).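 Note: score merges spot fluorescence intensity with its signal-to-noise ratio.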 The following applies: fluorescence 635 nm, higher = more signal.
Assay [2] is described as follows: probe aDKK1 binding to arrayed compounds – biochemical, biotinylated probe, 635/667 nm fluorescence, primary screen (AID 1099).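 Note: score merges 667nm spot fluorescence with signal to noise across triplicate slides.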 To be noted: small-molecule microarray, higher = more signal.
The nature of assay [3]: probe aCHRDL2 binding to arrayed compounds – biochemical, biotinylated probe, 635/667 nm fluorescence, primary screen (AID 1100). To be noted: small-molecule microarray, higher = more signal.
The nature of assay [4]: change in splice reporter luminescence, either direction, cell-based, HEK293, spliceosome inhibition project, primary screen (AID 1101).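 Note: HEK293 cells carrying a splicing-competent luciferase reporter gene; test concentration not given here.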 The following applies: HEK293 splicing luciferase reporter, 24 h, higher = more signal, called active from +8 up or from −8 down.
In assay [5] the target is Fibroblast growth factor 10 (Homo sapiens) (UniProt O15520). In words: compounds binding fibroblast growth factor 10 – biochemical, small-molecule microarray, 635 nm fluorescence, primary screen (AID 1102). The following applies: FGF10 binding, fluorescence 635 nm, higher = more signal.
Chain of Fibroblast growth factor 10 (Homo sapiens) (O15520 whole entry, looked up): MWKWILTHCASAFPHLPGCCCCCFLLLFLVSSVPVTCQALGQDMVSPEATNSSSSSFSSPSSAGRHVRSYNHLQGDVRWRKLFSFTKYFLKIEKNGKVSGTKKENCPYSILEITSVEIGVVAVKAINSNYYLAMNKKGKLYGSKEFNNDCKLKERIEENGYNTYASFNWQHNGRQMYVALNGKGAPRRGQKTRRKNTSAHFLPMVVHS
Assay [6] deals with glycogen synthase kinase-3 (GSK3A per assay name; protocol says GSK3B). In words: compounds binding glycogen synthase kinase-3 – biochemical, small-molecule microarray, 635 nm fluorescence, GSK3A, primary screen (AID 1103). Note: the record names both GSK3A and GSK3B. The following applies: fluorescence 635 nm, higher = more signal.
Assay [7] has as its target Epidermal growth factor receptor (Homo sapiens) (UniProt P00533). In words: compounds binding epidermal growth factor receptor – biochemical, small-molecule microarray, 635 nm fluorescence, primary screen (AID 1104).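 Note: score merges 667 nm emission intensity with spot signal to noise over triplicate slides.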 The following applies: EGFR binding, higher = more signal.
Assay [8] addresses Follistatin-related protein 3 (Homo sapiens) (UniProt O95633). Briefly: compounds binding follistatin-related protein 3 – biochemical, small-molecule microarray, 635 nm fluorescence, primary screen (AID 1105).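 Note: score merges emission near 667 nm and signal to noise per printed spot across three slides.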 To be noted: FSTL3 binding, higher = more signal.
Assay [9] addresses Dickkopf-related protein 1 (Homo sapiens) (UniProt O94907). Briefly: small molecules binding DKK1 protein – biochemical, small-molecule microarray, 635 nm fluorescence scan, primary screen (AID 1106).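 Note: score merges emission near 667 nm with signal to noise over three replicate slides.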 To be noted: higher = more signal.
In assay [10] the test system is Inhibin beta A chain (activin A). In words: small molecules binding activin A – biochemical, small-molecule microarray, 635 nm fluorescence scan, primary screen (AID 1107).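 Note: mouse activin A protein probed at 4.33 µg/mL on printed slides; score merges bound-protein fluorescence near 667 nm with spot signal-to-noise.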 To be noted: INHBA, higher = more signal.
The test system of assay [11] is Human papillomavirus type 1a protein E7 (residues 44-93). In words: small molecules binding HPV E7 44-93 – biochemical, small-molecule microarray, residues 44-93, 635 nm fluorescence, primary screen (AID 1108).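 Note: E7 fragment applied at 1 µg/mL in TBST for 1 h at 4 C; score combines spot fluorescence with its signal to noise ratio.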 To be noted: fluorescence 635 nm, higher = more signal.
The nature of assay [12]: hepatitis C replication reporter changes, two-sided – Huh7 cells, luciferase reporter, HCV replication inhibitor project, primary screen (AID 1109).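 Note: huh7 hepatoma cells harbouring a luciferase neomycin HCV replicon reporter; luciferase luminescence as measure of HCV replicon replication; test concentration not given here.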 The following applies: Huh7 HCV replicon luciferase reporter, 48 h; higher = more signal.
The target in assay [13] is Left-right determination factor 2 (Homo sapiens) (UniProt O00292). Briefly: small molecules binding LEFTY2 protein – biochemical, small-molecule microarray, 635 nm fluorescence scan, primary screen (AID 1110). The following applies: higher = more signal.
Chain of Left-right determination factor 2 (Homo sapiens) (O00292 whole entry, looked up): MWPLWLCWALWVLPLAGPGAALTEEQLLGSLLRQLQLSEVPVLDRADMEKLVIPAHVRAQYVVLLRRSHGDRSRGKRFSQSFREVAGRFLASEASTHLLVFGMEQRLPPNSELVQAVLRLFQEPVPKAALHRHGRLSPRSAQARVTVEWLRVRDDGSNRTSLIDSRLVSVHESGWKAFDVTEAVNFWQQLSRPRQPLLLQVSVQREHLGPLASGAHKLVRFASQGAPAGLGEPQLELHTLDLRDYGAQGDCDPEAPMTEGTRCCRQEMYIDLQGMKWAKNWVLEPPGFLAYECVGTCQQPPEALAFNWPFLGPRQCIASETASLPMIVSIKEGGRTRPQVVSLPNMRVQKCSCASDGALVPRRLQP
Assay [14] deals with Calmodulin-1 (Homo sapiens) (UniProt P0DP23). In words: small molecules binding calmodulin-1 with EGTA – biochemical, small-molecule microarray, Cy5-labelled CALM1, profiling panel (AID 1111).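 Note: labelled calmodulin applied in Tris saline Tween buffer holding calcium plus EGTA and DTT.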 To be noted: Cy5-CALM1 binding fluorescence, higher = more signal.
The target is the same in assay [15]. Briefly: small molecules binding Ca-loaded calmodulin-1 – biochemical, small-molecule microarray, Cy5-labelled CALM1, plus calcium, artefact control for SMM control-protein annotation, profiling panel (AID 1112).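 Note: score merges spot fluorescence with signal to noise from triplicate slides.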 The following applies: Cy5-CALM1 binding fluorescence, higher = more signal.
Assay [16] is described as follows: probe aWnt5a binding to arrayed compounds – biochemical, biotinylated probe, 635/667 nm fluorescence, primary screen (AID 1113).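 Note: score merges 667 nm fluorescence intensity with signal-to-noise per printed feature.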 To be noted: small-molecule microarray, higher = more signal.
The nature of assay [17]: probe aShh binding to arrayed compounds – biochemical, biotinylated probe, 635/667 nm fluorescence, primary screen (AID 1114).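 Note: probe is biotin-labelled aShh protein from a stem cell growth factor screen; measures binding of labelled protein to compounds printed on the slide; score merges feature fluorescence at 667 nm with signal-to-noise.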 The following applies: small-molecule microarray, higher = more signal.
Assay [18] is described as follows: probe aNog binding to arrayed compounds – biochemical, biotinylated probe, 635/667 nm fluorescence, primary screen (AID 1115).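 Note: probe is biotinylated aNog protein used at 0.15 µg/mL for 1 h at 4 C; z-score combines 667 nm fluorescence of each spot with its signal to noise.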 The following applies: small-molecule microarray, higher = more signal.
Assay [19] concerns the target Torsin-1A-interacting protein 1 (Homo sapiens) (UniProt Q5JTV8). Briefly: compound microarray binding of lysate hLAP1 – cell lysate, small-molecule microarray, COS7 lysate, 635/667 nm fluorescence, primary screen (AID 1116). To be noted: 635 nm fluorescence, higher = more signal.
In assay [20] the target is Alpha-bungarotoxin (Bungarus multicinctus) (UniProt P60615). Briefly: compounds binding labelled alpha-BTX control protein – biochemical, small-molecule microarray, Alexa647 label, 635/667 nm fluorescence, artefact control for SMM control protein annotation, profiling panel (AID 1117). The following applies: alpha-BTX-A647 binding fluorescence, higher = more signal.
Chain of Alpha-bungarotoxin (Bungarus multicinctus) (P60615 whole entry, looked up): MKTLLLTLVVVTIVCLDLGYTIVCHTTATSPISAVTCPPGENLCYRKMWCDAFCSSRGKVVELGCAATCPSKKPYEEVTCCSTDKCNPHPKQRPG

Active and inactive are the calls of the source.

Chain of Torsin-1A-interacting protein 1 (Homo sapiens) (Q5JTV8 whole entry, looked up): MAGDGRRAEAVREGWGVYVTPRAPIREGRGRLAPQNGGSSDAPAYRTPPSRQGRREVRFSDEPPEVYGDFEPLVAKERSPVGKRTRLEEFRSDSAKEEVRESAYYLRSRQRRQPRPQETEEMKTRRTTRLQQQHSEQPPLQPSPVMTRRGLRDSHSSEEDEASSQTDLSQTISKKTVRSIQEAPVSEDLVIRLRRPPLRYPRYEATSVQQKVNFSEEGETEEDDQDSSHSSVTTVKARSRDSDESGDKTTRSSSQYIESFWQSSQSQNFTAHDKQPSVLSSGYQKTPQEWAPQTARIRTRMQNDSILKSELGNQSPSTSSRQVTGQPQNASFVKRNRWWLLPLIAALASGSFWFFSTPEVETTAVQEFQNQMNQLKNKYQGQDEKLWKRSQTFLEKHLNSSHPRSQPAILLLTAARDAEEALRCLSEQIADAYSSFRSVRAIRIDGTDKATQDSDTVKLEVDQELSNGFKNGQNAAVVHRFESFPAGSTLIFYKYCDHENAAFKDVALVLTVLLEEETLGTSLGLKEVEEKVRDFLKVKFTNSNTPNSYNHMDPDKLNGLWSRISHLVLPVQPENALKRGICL
Chain of Epidermal growth factor receptor (Homo sapiens) (P00533 whole entry, looked up): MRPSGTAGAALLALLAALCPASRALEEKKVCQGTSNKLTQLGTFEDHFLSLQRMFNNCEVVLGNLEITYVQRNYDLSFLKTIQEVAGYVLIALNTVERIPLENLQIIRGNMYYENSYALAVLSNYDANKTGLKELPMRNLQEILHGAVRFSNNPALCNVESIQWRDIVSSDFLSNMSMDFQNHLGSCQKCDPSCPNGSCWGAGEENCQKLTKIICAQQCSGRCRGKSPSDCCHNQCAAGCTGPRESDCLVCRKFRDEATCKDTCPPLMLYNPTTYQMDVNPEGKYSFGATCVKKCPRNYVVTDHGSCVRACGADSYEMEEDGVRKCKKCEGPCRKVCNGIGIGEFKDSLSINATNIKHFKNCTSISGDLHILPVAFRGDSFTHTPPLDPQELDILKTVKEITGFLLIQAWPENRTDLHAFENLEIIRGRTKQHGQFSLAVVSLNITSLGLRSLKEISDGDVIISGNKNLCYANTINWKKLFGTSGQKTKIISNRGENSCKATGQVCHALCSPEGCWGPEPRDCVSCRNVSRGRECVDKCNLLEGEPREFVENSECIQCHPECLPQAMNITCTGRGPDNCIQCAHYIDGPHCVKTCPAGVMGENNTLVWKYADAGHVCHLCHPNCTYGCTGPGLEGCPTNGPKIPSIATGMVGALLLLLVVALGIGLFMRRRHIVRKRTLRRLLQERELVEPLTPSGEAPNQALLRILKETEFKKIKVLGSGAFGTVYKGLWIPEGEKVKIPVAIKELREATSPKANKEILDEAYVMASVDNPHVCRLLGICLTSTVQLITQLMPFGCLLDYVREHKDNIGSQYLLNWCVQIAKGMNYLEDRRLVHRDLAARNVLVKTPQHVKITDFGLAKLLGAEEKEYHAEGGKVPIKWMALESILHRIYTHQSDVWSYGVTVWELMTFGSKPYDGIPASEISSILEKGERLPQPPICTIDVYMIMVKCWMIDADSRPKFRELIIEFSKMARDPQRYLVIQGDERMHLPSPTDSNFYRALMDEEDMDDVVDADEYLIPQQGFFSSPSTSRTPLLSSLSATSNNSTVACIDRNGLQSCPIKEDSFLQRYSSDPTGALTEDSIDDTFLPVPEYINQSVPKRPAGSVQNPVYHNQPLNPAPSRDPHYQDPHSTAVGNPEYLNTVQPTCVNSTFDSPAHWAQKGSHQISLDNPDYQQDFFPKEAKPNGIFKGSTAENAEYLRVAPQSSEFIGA
Chain of Follistatin-related protein 3 (Homo sapiens) (O95633 whole entry, looked up): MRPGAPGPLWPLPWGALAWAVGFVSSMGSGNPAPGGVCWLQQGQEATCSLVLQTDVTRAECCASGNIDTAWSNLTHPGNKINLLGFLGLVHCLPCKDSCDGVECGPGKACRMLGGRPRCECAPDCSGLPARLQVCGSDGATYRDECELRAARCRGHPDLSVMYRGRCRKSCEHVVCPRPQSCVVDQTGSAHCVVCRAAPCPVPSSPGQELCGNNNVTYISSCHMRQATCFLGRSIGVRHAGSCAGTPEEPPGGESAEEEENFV
Chain of Dickkopf-related protein 1 (Homo sapiens) (O94907 whole entry, looked up): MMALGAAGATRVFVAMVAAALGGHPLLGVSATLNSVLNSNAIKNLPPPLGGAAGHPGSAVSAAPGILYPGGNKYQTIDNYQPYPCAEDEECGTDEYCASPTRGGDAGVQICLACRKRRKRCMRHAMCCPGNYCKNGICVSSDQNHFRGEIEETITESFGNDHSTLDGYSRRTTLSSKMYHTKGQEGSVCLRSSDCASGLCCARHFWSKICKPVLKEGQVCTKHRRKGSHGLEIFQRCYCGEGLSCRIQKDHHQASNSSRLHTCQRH

Turning to `CO[C@]12C=C(Br)[C@@H](C[C@@H]1c1cccc(C)c1)[C@@]1(CO1)C2=O`, the composite z-score in assay [1] is 1.53; in assay [2] it was -0.306; in assay [3] it was -0.284; in [5], 0.0635; in assay [6], -0.207; in assay [7] it was -0.14. Also, the composite z-score in [8] was 0.261; in assay [9] it was 0.0254; in assay [10] it was 0.521; in assay [11], 0.194; in assay [13], 0.334; in [14] it was -0.426. Besides, the composite z-score in [15] is -0.83; in [16] it was -0.247; in assay [17] it was -0.2; in [18], -0.0852; in [19], -0.373; in assay [20] it was -0.157. Moreover, the values for the z-score in assay [4] and in [12] were -0.258 (inactive) and -3.39, respectively.
For `COC(=O)[C@@]1(Cc2ccc(F)cc2)[C@H]2c3cc(C(=O)N4CCCC4)n(CCc4ccc(O)c(O)c4)c3C[C@H]2CN1C(=O)c1ccccc1`, the composite z-score in assay [1] is 0.391; in assay [2], 1.8; in assay [3], 1.04; in assay [5], -0.206; in assay [6], -1.73; in [7], -0.0942. The composite z-score in assay [8] is -0.457; in assay [9], -0.359; in assay [10], 1.1; in assay [11] it was -0.369; in assay [13] it was -0.772; in assay [14], 0.765. In addition, the composite z-score in assay [15] is 0.694; in [16], 0.752; in [17], 2.04; in [18], 2.27; in assay [19], 0.661; in assay [20], -0.125. In addition, the values for the z-score in assay [4] and in [12] were -2.62 (inactive) and -1.79, respectively.
Take `CC(C)N1CC=CC23O[C@@H]4C=CCOC(=O)[C@@H]4[C@H]2C(=O)N(CCCO)[C@@H]3C1=O` (stereo not given in full): the composite z-score in assay [1] is 1.95; in assay [2], -0.286; in assay [3] it was 0.627; in assay [5], -0.0827; in [6], 0.0274; in assay [7], -0.42. Besides, the composite z-score in assay [8] is -0.123; in assay [9], -0.74; in [10] it was 0.929; in assay [11], 1.49; in [13] it was -0.932; in assay [14], -0.373. The composite z-score in assay [15] was 0.731; in assay [16] it was -0.18; in assay [17], -0.123; in [18] it was -0.196; in assay [19], 1.47; in [20], -0.381. Further, the figures for the z-score in [4] and in assay [12] were -3 (inactive) and -0.223, respectively.
`COc1ccc([Si](C)(C)[C@@H]2[C@@H](CC(=O)N(CCO)Cc3ccccc3)O[C@]3(C(=O)N(Cc4cccc(N5CCOC5=O)c4)c4ccccc43)[C@H]2C)cc1`: the composite z-score was 1.07 in [1]; -0.178 in [2]; -0.29 in assay [3]; 0.386 in assay [5]; 0.688 in assay [6]; 0.41 in assay [7]. Besides, the composite z-score in assay [8] is 0.468; in assay [9], 0.291; in assay [10] it was 0.523; in assay [11], -0.139; in [13], 0.538; in [14], -0.561. Also, the composite z-score in assay [15] is -0.44; in assay [16] it was -0.173; in [17], -0.0011; in [18], -0.237; in assay [19], 0.861; in [20] it was 1.2. The figures for the z-score in [4] and in assay [12] were -0.244 (inactive) and -3.7, respectively.
`CCCC[C@@H]1C[C@H]1[C@@H](NC(=O)c1ccccc1)c1ccc(C(F)(F)F)cc1`: the composite z-score was -0.829 in [1]; 0.455 in assay [2]; 0.926 in [3]; -0.896 in assay [5]; -1.74 in assay [6]; -1.09 in assay [7]. Also, the composite z-score in assay [8] was -0.683; in assay [9], -0.993; in assay [10], 0.986; in [11], -1.52; in assay [13], -1.06; in assay [14], -0.17. The composite z-score in assay [15] was 0.87; in [16], -0.0084; in assay [17], -0.296; in assay [18], -0.194; in assay [19], -0.309; in assay [20] it was -0.501. Also, the z-score in assay [4] was -0.188 (inactive); in assay [12], -0.444.
For `C=C(C(=O)CC[C@@H](OC(C)=O)c1ccc(CO)o1)C(C)C`, the composite z-score in assay [1] was -0.78; in [2], -0.418; in [3], -0.298; in assay [5] it was 0.826; in [6], 0.482; in assay [7] it was -0.289. Also, the composite z-score was 1.39 in [8]; 0.536 in assay [9]; 1.41 in assay [10]; -0.306 in [11]; 0.13 in assay [13]; -0.299 in assay [14]. For the same compound, the composite z-score in assay [15] is -0.89; in assay [16] it was -0.1; in assay [17], 0.213; in assay [18] it was 0.149; in assay [19] it was 1.73; in [20], 0.844. For the same compound, the results for the z-score in [4] and in [12] were 0.993 (inactive) and -1.25, respectively.
